MEKK2 WT-MEK5 – raises or lowers MEK5 binding to wildtype human MEKK2 PB1 domain. bead flow cytometry, Alexa488-MEK5 binding to MEKK2 WT; actives lie on both sides. binding response (% of control), % at 10 µM. 290,000 tested, 1.1% active. AID 1531; in the data active = binding response below about 67% or above about 130%
MEKK3 PB1 HTS – modulators (inhibitors or enhancers) of MEK5 binding to human MEKK3 PB1 domain | Q99759 | bead-based flow cytometry, Alexa488-MEK5 binding to MEKK3; actives lie on both sides; 0 = blocked by unlabeled MEK5, 100 = vehicle | binding response (% of control), % at 10 µM | 290,000 tested, 1.4% active | AID 1529;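 active = binding response more than 3 SD above or below the average of its plate-row segment, actives on both sides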;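 also: Alexa488 bead fluorescence after subtracting the streptavidin-only scavenger bead signal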
MEKK2 mut-MEK5 – signal of MEK5 binding to mutant human MEKK2 PB1 domain; bead flow cytometry, Alexa488-MEK5 binding to MEKK2 mutant; percent response, % at 10 µM; 290,000 tested, 0.35% active; AID 1530; in the data active = percent response above about 24%, passing the limit was not always enough
VLA-4 inh – inhibition in a human VLA-4 binding assay; 330,000 tested, 0.2% active; inhibition, % (about 7 µM as worked out from the volumes in the protocol); VLA-4 expressing cells, ligand binding flow cytometry; in the data active = inhibition above about 50%
MEKK2wt confirm – raises or lowers MEK5 binding to wildtype human MEKK2, retest; shares compounds with MEKK3 PB1 HTS; bead flow cytometry, Alexa488-MEK5 binding to MEKK2 WT; actives lie on both sides; binding response (% of control), % at 10 µM; 5,900 tested, 2.4% active; AID 1892; in the data active = binding response below about 16% or above about 210%; inactive = in between
MEKK2mut confirm – signal of MEK5 binding to mutant human MEKK2, retest. shares compounds with MEKK3 PB1 HTS. bead flow cytometry, Alexa488-MEK5 binding to MEKK2 mutant. percent response, % at 10 µM. 5,900 tested, 2% active. AID 1893; in the data active = percent response mostly above about 71%, no sharp cut-off; inactive = mostly below about 38%;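 also: higher means compound restores mutant binding toward wildtype level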
MEKK3-MEK5 inh – confirmation of inhibitors of MEK5 binding to human MEKK3. shares compounds with MEKK3 PB1 HTS. bead flow cytometry, Alexa488-MEK5 binding to MEKK3; stronger effect = lower value. binding response (% of control), % at 10 µM. 5,900 tested, 1.8% active. AID 1894;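 active = binding response below 72% of control, or above a set upper limit, though filed actives all read lower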;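 also: 100% = DMSO only wells and 0% = binding blocked by excess unlabeled MEK5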
Active calls of the source: *; · = no result given; [ ] = remark or other dose. Only some compounds are listed: those with a hit (about 2.2% of all), similar ones and a draw of the others.

SMILES	MEKK2 WT-MEK5	MEKK3 PB1 HTS	MEKK2 mut-MEK5	VLA-4 inh	MEKK2wt confirm	MEKK2mut confirm	MEKK3-MEK5 inh
Cc1ccc(NC(=O)c2ccc(=O)n(CC(=O)Nc3ccccc3)n2)cc1	98.0	100.0	1.0	3.4	·	·	·
Cc1cc(C)c(NC(=O)c2ccc(CNS(=O)(=O)c3cc(C(F)(F)F)ccc3Cl)cc2)c(C)c1	104.0	130.0*	1.0	-1.9	96.0	0.0	99.0
Cc1ccc(-c2nnn(CC(=O)N(CC(=O)NC3CCCCC3)c3ccccc3F)n2)o1	95.0	95.0	-9.0	·	·	·	·
CCCCN(CC)C(=O)Cc1ccc(Br)cc1	105.0	128.0*	0.0	17.4	95.0	5.0	104.0
NC(=O)C(=CNc1nc(-c2ccc(Cl)c(Cl)c2)cs1)C(N)=O	91.0	99.0	0.0	·	·	·	·
COc1cc2ccccc2cc1C(=O)N(CCN(C)C)c1nc2c(C)cccc2s1	129.0	103.0	18.0	5.2	·	·	·
COc1ccc(/C=N\NC(=O)CC(=O)Nc2cccc(Cl)c2)cc1OC	77.0	73.0*[inhibitor]	-10.0	-6.7	103.0	4.0	103.0
CCC1(c2ccc(Cl)cc2)NC(=S)N(c2ccccc2)N1 (centres undefined)	107.0	128.0*	0.0	-3.6	98.0	-2.0	99.0
S=C(NCc1ccccc1)N1CCCCC1	102.0	102.0	-1.0	-3.0	·	·	·
Cc1ccccc1SCC(=O)OCC(=O)NCCNC(=O)COC(=O)CSc1ccccc1C	·	·	·	16.6	·	·	·
COc1ccc(C(=O)/C=C/c2cn(CN3CCN(C)CC3)c3ccccc23)cc1	·	·	·	-3.4	·	·	·
Cc1ccc2c(c1)c(C1=c3ccccc3=NC1=O)c(O)n2C	105.0	103.0	3.0	3.0	·	·	·
c1ccc(-c2cc3ccccc3nc2N2CCCC2)cc1	98.0	95.0	-3.0	2.0	·	·	·
CCOC(=O)C1=C(C)N(c2ccc(C)cc2)C(=O)/C1=C\c1ccc(O)c(OC)c1	82.0	89.0	-4.0	18.5	·	·	·
c1ccc(CSc2ccc(-c3cccs3)nn2)cc1	106.0	129.0*	1.0	-4.6	94.0	-1.0	92.0
COc1ccc(/C=N/NC(=O)CCn2c3ccccc3c3ccccc32)cc1OC	106.0	101.0	0.0	1.9	·	·	·
CCOC(=O)[C@H]1[C@H]2COc3ccc(OC)cc3[C@@H]2N2C(=O)CN(Cc3ccc(OC)cc3)C(=O)[C@@]12C	·	·	·	5.8	·	·	·
Cc1ccc(P(=O)(CSC(=N)N)c2ccc(C)cc2)cc1	108.0	133.0*	2.0	22.5	101.0	-7.0	100.0
COc1cc(NC2c3ccccc3C(=O)N2Cc2ccccc2Cl)cc(OC)c1 (centres undefined)	116.0	135.0*	29.0	2.4	97.0	-1.0	96.0
Cc1ccc(S(=O)(=O)NCCNS(=O)(=O)c2ccc(C)cc2)cc1	108.0	105.0	9.0	7.1	·	·	·
CCOc1ccc(CCNC(=O)C(C)n2nc(C)n3c(cc4occc43)c2=O)cc1OCC (centres undefined)	69.0*[inhibitor]	83.0	-44.0	-8.8	101.0	-2.0	102.0
C#CCOCCOCCOCCNc1nc(N2CCN(C(=O)[C@H](CCCCN)n3cc(CCCC)nn3)CC2)nc(N2CCN(C(=O)[C@H](CCCCN)n3cc(CCC(=O)O)nn3)CC2)n1	·	·	·	20.9	·	·	·
CCCN(Cc1cc2cc(C)ccc2[nH]c1=O)C(=O)c1cccc([N+](=O)[O-])c1	127.0	130.0*	24.0	-7.5	102.0	-11.0	94.0
CC(C)(CS(=O)(=O)[O-])NC(=O)CC[N+](C)(C)CCO	95.0	65.0*[inhibitor]	-35.0	19.0	103.0	-31.0	86.0
COc1ccc(C[C@H]2CN3C(=NC[C@@H]3C(C)C)N2CCNC(=O)c2ccc(C)c(Br)c2)cc1	154.0*	103.0	32.0	11.3	157.0	66.0	110.0
SMILES	MEKK2 WT-MEK5	MEKK3 PB1 HTS	MEKK2 mut-MEK5	VLA-4 inh	MEKK2wt confirm	MEKK2mut confirm	MEKK3-MEK5 inh
O=C(NC(c1ccccc1)c1ccccc1)c1ccc(Br)o1	108.0	105.0	3.0	-2.1	·	·	·
COc1cc(Cl)c(C)cc1NC(=O)c1ccc(S(C)(=O)=O)cc1	63.0	45.0*[inhibitor]	-25.0	-14.6	94.0	-6.0	96.0
CCN1CCN(c2cc(C)c3cc(NC(=O)c4ccc(C)c(C)c4)ccc3n2)CC1	160.0*	109.0	22.0	22.9	153.0	24.0	104.0
Cc1ccc(NCC(=O)N/N=C/c2ccncc2)cc1	127.0	137.0*	6.0	10.6	110.0	8.0	108.0
CCOC(=O)N1CCN(C(=O)c2ccc3c(=O)n(-c4ccc(F)cc4)c(=S)[nH]c3c2)CC1	0.0*[inhibitor]	1.0*[inhibitor]	-21.0	6.0	94.0	-1.0	87.0
COc1ccc(NC(=O)CSc2nnc(Cn3cnc4ccccc43)n2C)cc1	100.0	109.0	12.0	-1.6	·	·	·
CCCN1CCN(C(=O)C2CCCN(c3ncnc4c3nc3n4CCCCC3)C2)CC1 (centres undefined)	97.0	98.0	5.0	-12.1	·	·	·
O=C(Nc1cc(S(=O)(=O)N2CCOCC2)ccc1Cl)c1cc2ccccc2o1	·	·	·	7.5	·	·	·
CN(C(=O)Cn1cnc2sccc2c1=O)C1CCCCC1	·	·	·	1.7	·	·	·
COc1ccccc1N1CCN(C2CCN(S(=O)(=O)c3ccc4ccccc4c3)CC2)CC1	145.0*	103.0	3.0	7.4	118.0	1.0	92.0
O=C(COc1ccc(Cl)cc1Cl)NN1C(=O)C2C3C=CC(C3)C2C1=O (centres undefined)	96.0	91.0	-23.0	29.5	·	·	·
CCCn1c(CNC(=O)Cc2ccccc2)nc2ccccc21	38.0*[inhibitor]	32.0*[inhibitor]	-10.0	19.2	102.0	2.0	101.0
C=CCc1ccccc1Oc1cc(F)nc(N)n1	106.0	99.0	9.0	10.1	·	·	·
O=C(Nc1ccc(F)cc1)Nc1ccc(N2CCCC2)c(S(=O)(=O)Nc2ccccc2Cl)c1	49.0	106.0	50.0	0.0	·	·	·
Cc1cccc(OCCCC(=O)NCCc2ccccc2)c1	108.0	137.0*	0.0	39.1	105.0	4.0	104.0
CCCN(CC(=O)Nc1cc(Cl)cc(Cl)c1)CC(=O)Nc1ccc(F)c(F)c1F	165.0*	99.0	17.0	-1.1	129.0	18.0	109.0
CC1CC(C)CN(CCCNC(=O)C2CCN(S(=O)(=O)N3CCCCC3)CC2)C1 (centres undefined)	118.0	123.0*	10.0	-1.6	109.0	15.0	108.0
Cc1csc2c(N3CCN(C(=O)c4ccc(C(C)(C)C)cc4)CC3)ncnc12	124.0	131.0*	22.0	-2.0	109.0	1.0	104.0
Cc1ccc(-c2nc(N)sc2CC(=O)OCC(=O)N2C(C)CCCC2C)cc1 (centres undefined)	111.0	140.0*	1.0	5.5	98.0	-5.0	101.0
O=C(CN1C2=NCCN2c2ccccc21)c1ccc(Br)s1	105.0	142.0*	0.0	5.7	99.0	0.0	95.0
CCN1CCN(C(c2ccccc2)c2nnnn2Cc2ccccc2)CC1 (centres undefined)	139.0*	144.0*	9.0	8.5	114.0	17.0	108.0
CCCn1c(SCC(=O)NC(C)C)nc2sc3c(c2c1=O)CCC3	102.0	104.0	2.0	0.9	·	·	·
